Laboratory results as given in ChEMBL document CHEMBL3988442, “University of Dundee, Small-Polar-MMV Screening Library” (2021).
About 13,000 (27%) of roughly 48,000 compounds showed an effect of 50% or more. The list shows a part of the results.

test system: Wolbachia pipientis; assay: Anti-Wolbachia Cell-Based Screen; assay type: functional; design: scale not given: in the data most compounds retested in dose-response had high values; details: 5 µM

Row | SMILES | Percent Effect [%]
1 | Cc1nc(CN2CCOC(CNc3cccnn3)C2)cs1 (configuration not stated) | -1.722
2 | O=C(N1CCCC1)N1CCN(Cc2cccnc2)c2ncccc2C1.O=C(O)C(F)(F)F.O=C(O)C(F)(F)F | 101.8
3 | CC(C)C(Nc1nc(C(F)(F)F)nc2ccccc12)C(=O)O (configuration not stated) | 2.163
4 | Cc1ccc(CNC(=O)Nc2nncs2)cn1 | 108.3
5 | COc1ccc(OCC(=O)NC(C)c2ccccc2)c(C(=O)O)c1 (configuration not stated) | -7.994
6 | COc1cccc(-c2n[nH]c3c2CN(C(=O)C2=C(C)OCCO2)CC3)c1 | 9.828
7 | CS(=O)(=O)CCC(=O)N(CCc1cccc(F)c1)C1CC1 | 102.1
8 | CNC(=O)C1(c2cnccn2)CCCN1C(=O)c1cccc(F)c1 (configuration not stated) | 96.69
9 | CCN1CCOC(CNCc2ccc(OC)c(F)c2)C1 (configuration not stated) | -3.361
10 | NC(=O)C1CCCN1Cc1ccccc1NC(=O)CC(F)(F)F (configuration not stated) | -9.794
11 | COc1ccc(CCC(C)Nc2cccc(SC)c2)cc1 (configuration not stated) | 100.8
12 | CCNC(c1ccc(C(C)C)cc1)c1cccnc1 (configuration not stated) | 85.86
13 | c1ccc(-c2noc(CN3CCc4cncnc4C3)n2)nc1 | 12.32
14 | O=C(Cc1cn2ccsc2n1)N(Cc1ccco1)CC1CCCO1 (configuration not stated) | 1.448
15 | O=c1[nH]c2ccccc2c(=O)n1Cc1nnnn1C1CC1 | -11.16
16 | Cc1nc(N2CC[C@@H](NC(=O)c3cnccn3)[C@H](O)C2)c2ccsc2n1 | 4.294
17 | CCS(=O)(=O)Nc1cnn(Cc2cccc(C)c2)c1 | 89.42
18 | Cc1nc2n(n1)CC(NCc1ccccc1OCC(=O)N(C)C)CC2 (configuration not stated) | 1.473
19 | CCCC(C)CN1CCC(n2cc(C3CCCC3)nn2)CC1 (configuration not stated) | 0.2453
20 | CN(C)[C@@H]1CCN(c2ncc(F)cn2)[C@H]1Cc1cccnc1.O=C(O)C(F)(F)F.O=C(O)C(F)(F)F | -4.235
21 | Cc1cc(NCC(=O)N(C)CC(F)(F)F)c(C(N)=O)cc1F | -3.816

Row | SMILES | Percent Effect [%]
22 | CCCn1ncc(-c2ccnc(N[C@@H]3C[C@@H]4CC[C@H]3C4)n2)c1C | -16.18
23 | COCc1cncc2c1CCN(C(=O)c1ccc(C)o1)C2 | -6.966
24 | NC(=O)C1(CCCc2ccccn2)CCCN(Cc2ncc[nH]2)C1 (configuration not stated) | 141.6
25 | CC(C)CN1CCCC1c1ccc(C(=O)Nc2cn(C)nn2)s1 (configuration not stated) | 6.317
26 | CC(C)Oc1ccccc1OCCN1C(=O)CCNC1=O | 102.7
27 | Cc1ccc(C2(CN3CCCC3)CCNCC2)nc1 | 5.469
28 | CC(NC(=O)NCCNc1cccc(F)c1C#N)c1cccs1 (configuration not stated) | 10.58
29 | CS(=O)(=O)N1CCCCC12CCCN(Cc1nccs1)C2.O=C(O)C(F)(F)F (configuration not stated) | -3.648
30 | CN(C)c1ccc(C(=O)N2CCCN(Cc3cscn3)CC2)nn1 | 113.8
31 | O=C1CCCN1Cc1nnc2n1CCCN(C(=O)c1ccc[nH]1)C2 | 114.8
32 | COC[C@@H]1CCCN1C(=O)c1cc(-c2ccc(OC)cc2)n[nH]1 | -15.89
33 | Cc1ccccc1C(=O)NCCC(=O)NS(=O)(=O)c1cccnc1 | -14.99
34 | CC(=O)c1ccc(C(=O)N2C[C@@H](CN3CCCC3)[C@@H](CO)C2)cc1 | -35.7
35 | Cc1c[nH]nc1C1CCCCN1C(=O)CNS(C)(=O)=O (configuration not stated) | 91.22
36 | N[C@H]1CN(CCOc2ccc(F)cc2)C[C@@H]1C1CC1 | -23.63
37 | CN(C)C(=O)CN1C[C@@H]2CC[C@H](C1)N(C(=O)CCCn1cncn1)C2 | 9.651
38 | CCc1nnc(CN2CCN(C(C)=O)CC2)o1 | -9.857
39 | CCN1CCN(C(=O)C(C)N2CCc3cncnc3C2)CC1 (configuration not stated) | 4.565
40 | COc1ccc(CN2CCCn3cncc3C2)cc1Cn1cncn1 | 17.87
41 | CC(C)(C)C(=O)NCCC(=O)NC(C)(C)c1ccc2c(c1)OCCO2 | 1.419
42 | CCCc1cc(=O)[nH]c(SCc2ccccn2)n1 | 119.2

Row | SMILES | Percent Effect [%]
43 | CC(=O)Nc1ncc(S(=O)(=O)N2CCCC(C)C2)s1 (configuration not stated) | -1.419
44 | CC(C)c1cc(C(=O)N2CCC3(CC2)c2ccccc2[C@@H](N)[C@@H]3O)cs1 | 119.3
45 | Cc1nn(C)c(C)c1C1CCCN1CC(=O)NCc1ccccn1 (configuration not stated) | 103.7
46 | Nc1cc(-c2c[nH]nc2C2CCCN2CCCc2ccccc2)ccn1 (configuration not stated) | 114.8
47 | Nc1nc(NCCc2[nH]nc3c2CCCC3)cc(N2CCOCC2)n1 | -17.88
48 | O=C(NCC1(O)COCCN(Cc2cccc(O)c2)C1)c1cnccn1 (configuration not stated) | 119.9
49 | c1coc(-c2noc(CN3CC(n4cccn4)C3)n2)c1 | -9.344
50 | CC(C)SCCn1ccc2[nH]c(=O)c(C#N)cc2c1=O | -14.16
51 | COc1ccccc1C(=O)N(C)C1CCN(c2ccccn2)CC1 | 177.1
52 | Cn1cc(-c2nc(CNCCn3cccn3)cs2)cn1 | 1.057
53 | Cc1ccc(NC2CCN(C(=O)CCc3ccsc3)CC2)nn1 | 107.5
54 | CCc1c(C)sc2ncnc(N3C[C@H](O)[C@@H](N4CCCC4)C3)c12 | 10.47
55 | CCc1noc(CNc2cc(F)ccc2OCC2CCCO2)n1 (configuration not stated) | -4.375
56 | Cc1cccc(CNc2cncc(-n3cccn3)n2)c1 | 4.61
57 | CCS(=O)(=O)CCN(CC1CCCO1)C1CCCC1 (configuration not stated) | -6.431
58 | Cn1cc(S(=O)(=O)NCCc2nnc3ccccn23)cn1 | -3.582
59 | CN1CCN(c2cc(NC(=O)Cn3ccc4ccccc43)ncn2)CC1 | -1.04
60 | CCCc1n[nH]c(C2CN(C(=O)c3cccnc3N(C)C)CCO2)n1 (configuration not stated) | 106.9
61 | COc1ccc(CNc2nnc(CC(C)(C)C)o2)cc1C#N | -29.2
62 | O=C(C1CCC1)N1CCN(Cc2ccc(F)cc2)[C@H]2CS(=O)(=O)C[C@H]21 | 11.26
